# Data reported in the supplement of paper PMC10849652.
# Targets with a hit are over-represented here; the source holds about 7,900 in all. About 0.6% of all pairs of compound and target were hits. A number with no mark means an inactive call.
# Experiments:
# Test in all cases: log2 fold change, soluble protein after heating vs DMSO (PISA); higher = thermal stabilisation; K562 cells, 10 uM, 30 min; active = over 0.2 and 3.5 SD of the protein, either way, in both replicates (recomputed)
# [1] = compound: CC[C@@H]1C(=O)N(C)c2cnc(Nc3ccc(C(=O)NC4CCN(C)CC4)cc3OC)nc2N1C1CCCC1
# Outline: (§1)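 K562 cells (2×10^6 cells/mL) were treated with 10 μM compound for 30 min, and aliquots were heated for 3 min over 48°C-58°C. Pooled aliquots were extracted in PBS with 0.5% NP-40 at 4°C, and the supernatant after 21,000xg for 90 min was measured by TMTpro 16plex LC-MS/MS with channel sums equalised. Reported thermal stability, relative to control samples and from duplicates, is a log2 fold change.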
# volasertib = compound: CC[C@@H]1C(=O)N(C)c2cnc(Nc3ccc(C(=O)N[C@H]4CC[C@H](N5CCN(CC6CC6)CC5)CC4)cc3OC)nc2N1C(C)C [volasertib]
# Outline: as §1
# epoxomicin = compound: CC[C@H](C)[C@@H](C(=O)N[C@@H]([C@@H](C)O)C(=O)N[C@@H](CC(C)C)C(=O)[C@]1(CO1)C)NC(=O)[C@H]([C@@H](C)CC)N(C)C(=O)C [epoxomicin]
# Outline: as §1
# [2] = compound: CCn1c(C(=O)N(C2CC2)C2CC2)cc2c3c(ncn3C)c(Nc3cc(C)n(C)n3)nc21
# Outline: as §1
# [3] = compound: CCn1cc(-c2ccnc3[nH]c(-c4cccc(CN(C)C)c4)cc23)c(-c2ccc(NC(=O)N(C)C)cc2)n1
# Outline: as §1
# [4] = compound: CN(C)CC(=O)Nc1ccc2[nH]c(=O)c3ccccc3c2c1
# Outline: as §1
# rosiglitazone = compound: CN(CCOC1=CC=C(C=C1)C[C@H]2C(=O)NC(=O)S2)C3=CC=CC=N3 (racemic) [rosiglitazone]
# Outline: as §1
# [5] = compound: CN1C2=C(C3=C1C(=O)N(N=C3)CC4=CC(=CC=C4)N)SC(=C2)S(=O)C
# Outline: as §1
# [6] = compound: CN1CCC(CNc2ccc3ncc(-c4cccc(OC(F)(F)F)c4)n3n2)CC1
# Outline: as §1
# [7] = compound: CC[C@H](C)N1C=C(C2=C(C=C(C=C21)C3=CN=C(C=C3)N4CCNCC4)C(=O)NCC5=C(C=C(NC5=O)C)C)C
# Outline: as §1
# UniProt Q9UBY8, sequence (Q9UBY8 whole entry, looked up): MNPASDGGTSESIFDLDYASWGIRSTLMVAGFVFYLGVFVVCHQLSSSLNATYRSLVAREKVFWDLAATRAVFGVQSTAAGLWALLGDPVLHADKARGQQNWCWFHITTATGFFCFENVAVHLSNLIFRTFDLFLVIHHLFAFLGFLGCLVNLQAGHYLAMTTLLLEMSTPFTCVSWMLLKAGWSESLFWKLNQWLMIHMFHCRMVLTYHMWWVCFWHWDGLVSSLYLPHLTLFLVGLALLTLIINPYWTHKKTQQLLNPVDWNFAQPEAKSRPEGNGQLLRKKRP
# UniProt P33552, sequence (P33552 whole entry, looked up): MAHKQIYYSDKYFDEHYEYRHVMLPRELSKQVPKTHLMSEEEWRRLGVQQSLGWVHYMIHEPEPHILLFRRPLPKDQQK
# UniProt O95273, sequence (O95273 whole entry, looked up): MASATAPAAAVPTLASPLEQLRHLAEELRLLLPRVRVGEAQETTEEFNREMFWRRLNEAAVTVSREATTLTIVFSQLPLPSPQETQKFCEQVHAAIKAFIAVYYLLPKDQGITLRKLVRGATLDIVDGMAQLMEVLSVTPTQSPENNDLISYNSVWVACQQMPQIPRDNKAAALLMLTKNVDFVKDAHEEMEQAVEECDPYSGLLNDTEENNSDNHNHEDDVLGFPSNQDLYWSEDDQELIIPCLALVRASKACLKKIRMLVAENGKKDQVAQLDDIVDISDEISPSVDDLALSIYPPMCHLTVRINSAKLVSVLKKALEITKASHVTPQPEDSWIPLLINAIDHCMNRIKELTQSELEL
# UniProt P11802, sequence (P11802 whole entry, looked up): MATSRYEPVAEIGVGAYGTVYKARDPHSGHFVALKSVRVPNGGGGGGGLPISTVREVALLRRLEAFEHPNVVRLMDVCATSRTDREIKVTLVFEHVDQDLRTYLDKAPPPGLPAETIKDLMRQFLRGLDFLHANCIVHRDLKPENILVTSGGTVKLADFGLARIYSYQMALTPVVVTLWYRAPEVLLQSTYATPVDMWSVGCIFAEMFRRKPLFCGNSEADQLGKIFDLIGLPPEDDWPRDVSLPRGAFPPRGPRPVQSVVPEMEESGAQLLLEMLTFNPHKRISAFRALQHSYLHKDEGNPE
# UniProt Q69YH5, sequence (Q69YH5 whole entry, looked up): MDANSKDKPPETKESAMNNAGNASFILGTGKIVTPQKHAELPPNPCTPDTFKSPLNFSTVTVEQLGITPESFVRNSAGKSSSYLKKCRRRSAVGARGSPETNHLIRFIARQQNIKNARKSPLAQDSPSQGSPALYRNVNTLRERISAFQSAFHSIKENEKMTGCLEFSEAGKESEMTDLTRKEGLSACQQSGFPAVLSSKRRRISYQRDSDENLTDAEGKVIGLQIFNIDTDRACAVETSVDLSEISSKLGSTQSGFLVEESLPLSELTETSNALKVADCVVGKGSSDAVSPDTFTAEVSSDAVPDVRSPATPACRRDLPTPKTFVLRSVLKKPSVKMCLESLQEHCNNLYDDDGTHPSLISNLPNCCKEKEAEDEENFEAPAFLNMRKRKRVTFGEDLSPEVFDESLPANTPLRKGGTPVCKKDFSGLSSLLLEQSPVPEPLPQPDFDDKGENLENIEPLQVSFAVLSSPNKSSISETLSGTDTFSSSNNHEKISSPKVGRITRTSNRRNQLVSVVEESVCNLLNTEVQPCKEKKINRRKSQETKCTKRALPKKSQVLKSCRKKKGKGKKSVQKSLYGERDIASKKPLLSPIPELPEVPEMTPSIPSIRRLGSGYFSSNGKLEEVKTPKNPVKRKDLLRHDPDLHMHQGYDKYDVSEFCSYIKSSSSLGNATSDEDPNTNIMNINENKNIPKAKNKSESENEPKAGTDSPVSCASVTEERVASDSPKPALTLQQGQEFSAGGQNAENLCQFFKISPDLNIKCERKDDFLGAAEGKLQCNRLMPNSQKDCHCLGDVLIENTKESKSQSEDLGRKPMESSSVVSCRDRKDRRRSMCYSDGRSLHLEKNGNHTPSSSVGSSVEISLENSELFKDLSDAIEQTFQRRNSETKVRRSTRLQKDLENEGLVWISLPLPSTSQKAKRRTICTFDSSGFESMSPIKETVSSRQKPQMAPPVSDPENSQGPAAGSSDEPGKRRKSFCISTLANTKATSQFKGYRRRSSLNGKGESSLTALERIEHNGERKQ
# UniProt Q13286, sequence (Q13286 whole entry, looked up): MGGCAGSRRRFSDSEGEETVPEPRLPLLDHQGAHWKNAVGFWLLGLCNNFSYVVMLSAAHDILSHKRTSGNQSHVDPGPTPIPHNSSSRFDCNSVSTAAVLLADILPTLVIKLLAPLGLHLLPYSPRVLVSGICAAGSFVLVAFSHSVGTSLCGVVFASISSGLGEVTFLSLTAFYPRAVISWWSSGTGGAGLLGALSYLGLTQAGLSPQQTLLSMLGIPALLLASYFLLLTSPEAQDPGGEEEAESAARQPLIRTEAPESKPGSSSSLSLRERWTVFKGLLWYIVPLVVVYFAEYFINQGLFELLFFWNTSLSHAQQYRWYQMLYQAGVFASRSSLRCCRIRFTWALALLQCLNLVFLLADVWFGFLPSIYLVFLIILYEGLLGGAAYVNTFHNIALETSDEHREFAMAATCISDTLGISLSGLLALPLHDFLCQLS
# UniProt P51795, sequence (P51795 whole entry, looked up): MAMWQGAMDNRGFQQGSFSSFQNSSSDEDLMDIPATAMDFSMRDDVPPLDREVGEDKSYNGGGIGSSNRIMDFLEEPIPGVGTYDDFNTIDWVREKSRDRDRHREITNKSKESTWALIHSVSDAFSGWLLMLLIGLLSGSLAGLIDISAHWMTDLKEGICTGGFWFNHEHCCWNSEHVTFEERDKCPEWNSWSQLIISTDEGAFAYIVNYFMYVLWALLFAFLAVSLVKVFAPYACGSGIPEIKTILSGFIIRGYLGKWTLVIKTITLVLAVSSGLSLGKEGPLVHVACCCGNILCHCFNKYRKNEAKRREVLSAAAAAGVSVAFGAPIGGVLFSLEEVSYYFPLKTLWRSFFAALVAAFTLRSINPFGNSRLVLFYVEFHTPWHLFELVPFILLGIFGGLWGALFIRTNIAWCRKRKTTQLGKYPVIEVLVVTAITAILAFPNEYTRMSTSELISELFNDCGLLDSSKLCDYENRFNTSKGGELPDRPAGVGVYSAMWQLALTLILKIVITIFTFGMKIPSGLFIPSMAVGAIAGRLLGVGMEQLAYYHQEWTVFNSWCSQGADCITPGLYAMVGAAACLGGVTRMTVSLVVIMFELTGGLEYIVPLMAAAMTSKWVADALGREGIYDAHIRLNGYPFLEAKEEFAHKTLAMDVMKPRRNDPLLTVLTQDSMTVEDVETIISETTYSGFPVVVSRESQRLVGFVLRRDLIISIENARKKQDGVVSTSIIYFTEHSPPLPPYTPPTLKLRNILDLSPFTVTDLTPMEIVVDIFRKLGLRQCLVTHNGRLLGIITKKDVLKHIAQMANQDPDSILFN
# UniProt Q96F85, sequence (Q96F85 whole entry, looked up): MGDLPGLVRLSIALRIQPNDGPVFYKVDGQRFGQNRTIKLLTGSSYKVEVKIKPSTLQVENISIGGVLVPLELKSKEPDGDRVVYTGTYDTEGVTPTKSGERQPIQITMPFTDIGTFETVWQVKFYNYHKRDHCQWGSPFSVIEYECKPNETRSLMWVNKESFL
# UniProt P55211, sequence (P55211 whole entry, looked up): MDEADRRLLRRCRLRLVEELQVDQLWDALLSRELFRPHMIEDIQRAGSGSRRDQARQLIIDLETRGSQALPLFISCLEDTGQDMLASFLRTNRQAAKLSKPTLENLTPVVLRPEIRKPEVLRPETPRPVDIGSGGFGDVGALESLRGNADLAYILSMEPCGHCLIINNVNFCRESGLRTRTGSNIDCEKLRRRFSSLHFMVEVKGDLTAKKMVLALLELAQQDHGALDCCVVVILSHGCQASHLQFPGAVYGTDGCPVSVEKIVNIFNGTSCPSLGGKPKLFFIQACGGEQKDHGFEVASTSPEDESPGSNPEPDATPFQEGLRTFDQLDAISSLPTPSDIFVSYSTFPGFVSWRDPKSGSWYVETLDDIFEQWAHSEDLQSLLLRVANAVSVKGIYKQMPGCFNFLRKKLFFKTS
# UniProt Q2TAC2, sequence (Q2TAC2 whole entry, looked up): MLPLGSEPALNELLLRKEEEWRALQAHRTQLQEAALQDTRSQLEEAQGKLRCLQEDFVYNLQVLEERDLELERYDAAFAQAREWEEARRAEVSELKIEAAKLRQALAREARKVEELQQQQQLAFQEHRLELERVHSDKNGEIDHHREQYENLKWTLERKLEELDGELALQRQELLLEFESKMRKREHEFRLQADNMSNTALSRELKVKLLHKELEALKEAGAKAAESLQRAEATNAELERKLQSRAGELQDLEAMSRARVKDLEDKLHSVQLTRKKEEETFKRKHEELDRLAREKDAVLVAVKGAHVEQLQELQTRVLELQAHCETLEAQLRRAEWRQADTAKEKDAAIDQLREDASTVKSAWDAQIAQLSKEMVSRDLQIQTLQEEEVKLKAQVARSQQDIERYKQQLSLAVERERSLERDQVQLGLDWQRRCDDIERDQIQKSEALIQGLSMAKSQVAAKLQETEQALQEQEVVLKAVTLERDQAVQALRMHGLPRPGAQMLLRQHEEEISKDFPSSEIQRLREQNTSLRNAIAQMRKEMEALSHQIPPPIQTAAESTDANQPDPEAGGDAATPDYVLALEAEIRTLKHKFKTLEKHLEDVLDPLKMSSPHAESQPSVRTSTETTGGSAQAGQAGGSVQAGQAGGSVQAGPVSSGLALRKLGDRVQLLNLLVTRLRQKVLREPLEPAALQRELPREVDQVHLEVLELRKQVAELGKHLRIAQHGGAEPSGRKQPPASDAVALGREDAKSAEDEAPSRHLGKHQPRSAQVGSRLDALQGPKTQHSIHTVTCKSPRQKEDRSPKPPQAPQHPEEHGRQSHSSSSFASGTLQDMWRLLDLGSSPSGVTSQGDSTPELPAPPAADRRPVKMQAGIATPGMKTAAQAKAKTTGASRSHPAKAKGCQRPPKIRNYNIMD
# UniProt Q9P0B6, sequence (Q9P0B6 whole entry, looked up): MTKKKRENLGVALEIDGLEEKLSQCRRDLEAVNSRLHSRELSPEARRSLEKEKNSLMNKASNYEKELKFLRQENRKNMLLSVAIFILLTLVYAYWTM
Target,log2 fold change [1],log2 fold change (volasertib),log2 fold change (epoxomicin),log2 fold change [2],log2 fold change [3],log2 fold change [4],log2 fold change (rosiglitazone),log2 fold change [5],log2 fold change [6],log2 fold change [7]
CIR1 (UniProt Q86X95),0,0.049,-0.212,-0.015,0.055,0.142,-0.169,0.234,-0.458,
CFAP36 isoform 2 (UniProt Q96G28),-0.159,-0.433 (active),-0.017,0.077,0.048,0.005,0.06,0.051,-0.049,
C6orf120 (UniProt Q7Z4R8),0.066,-0.101,,0.095,,-0.155,0.06,-0.245,,0.019
CASP9 (UniProt P55211),-0.083,-0.629 (active),0.054,,0.035,0.048,,0.001,-0.188,0.008
CCDC167 (UniProt Q9P0B6),0.069,-0.12,0.019,-0.011,0.13,,-0.084,-0.095,0.033,-0.029
CCNT2 (UniProt O60583),0.035,-0.096,0.004,,-0.084,,,0.023,-0.101,0.056
CASP10 isoform 4 (UniProt Q92851),-0.091,-0.582 (active),0.004,,0.121,-0.016,-0.093,0.023,-0.331,0.015
CLASP2 (UniProt O75122),-0.104,-0.123,,-0.038,,,0.166,,,0.083
CCM2 isoform 2 (UniProt Q9BSQ5),-0.207,-0.412 (active),0.102,-0.047,-0.017,-0.01,0.032,-0.012,-0.233,
CLN8 (UniProt Q9UBY8),0.069,0.001,,-0.101,0.005,0.145,0.327,0.135,0.191,0.077
C15orf41 (UniProt Q9Y2V0),-0.04,-0.188,-0.165,-0.023,-0.333 (active),-0.022,,0.019,0.001,
C19orf54 (UniProt Q5BKX5),0.054,-0.06,0.094,-0.152,0.056,0.036,,-0.177,-0.141,
CDK19 (UniProt Q9BWU1),0.016,-0.064,-0.114,0.038,-0.1,-0.068,,0.003,0.456,0.069
CRLS1 (UniProt Q9UJA2),0.029,0.026,,-0.024,0.052,-0.024,,-0.006,0.09,0.001
COPS3 isoform 2 (UniProt Q9UNS2),0.079,0.031,0.059,,-0.075,-0.165,-0.046,,-0.124,0.001
CCND3 (UniProt P30281),-0.085,0.102,0.363 (active),-0.003,-0.021,-0.022,-0.025,0.063,-0.175,
CDCA2 (UniProt Q69YH5),0.193,0.275,-0.025,0.015,0.152,-0.038,,,0.205,-0.131
CDK8 (UniProt P49336),0.096,-0.039,-0.098,0.027,-0.236,-0.044,-0.02,-0.025,0.356,
CDC25B isoform 4 (UniProt P30305),-0.003,-0.049,0.1,-0.031,-0.092,-0.021,-0.012,,-0.081,-0.266
CFAP58 (UniProt Q5T655),-0.353,-0.04,,,-0.112,,,,-0.272,

Target,log2 fold change [1],log2 fold change (volasertib),log2 fold change (epoxomicin),log2 fold change [2],log2 fold change [3],log2 fold change [4],log2 fold change (rosiglitazone),log2 fold change [5],log2 fold change [6],log2 fold change [7]
CKS2 (UniProt P33552),0.01,-0.044,,,-0.23,,0.028,0.023,0.594 (active),0.029
CCDC57 (UniProt Q2TAC2),-0.033,0.012,-0.059,0.036,,-0.034,0.018,,,-0.043
CDK4 (UniProt P11802),0.16,0.071,0.16,-0.018,,-0.085,0,0.146,,0.117
CNOT4 isoform 9 (UniProt O95628),0.198,-0.006,,0.017,-0.095,0.046,-0.022,-0.105,0.072,-0.046
CFAP47 (UniProt Q6ZTR5),0.063,0.065,-0.006,,,-0.248,0.108,0.23,,
CDK17 isoform 2 (UniProt Q00537),-0.153,-0.079,0.07,0.032,-0.012,0.046,0.038,0.022,0.051,
CAB39L (UniProt Q9H9S4),-0.134,-0.054,0.018,0.008,0.161,-0.169,0.107,-0.047,0.072,
CLN3 (UniProt Q13286),-0.003,0.055,0.09,-0.008,,-0.001,-0.002,0.074,,-0.038
CASP7 isoform 3 (UniProt P55210),0.014,,0.222,-0.001,-0.569,,0.259,0.032,-0.697,0.017
CPNE5 (UniProt Q9HCH3),,,,0.132,,,,,,
CDKN1B (UniProt P46527),,0.028,0.393,-0.034,0.036,0.025,0.067,0.06,0.073,-0.083
C9orf72 (UniProt Q96LT7),,-0.089,-0.008,0.003,0.226,0.075,-0.033,-0.094,0.209,0.062
CSNK1A1 isoform 3 (UniProt P48729),,-0.224,,,,,-0.005,,,
CLCN5 isoform 2 (UniProt P51795),-0.299,,,0.002,0.172,0.046,,0.098,-0.267,0.151
CCNDBP1 (UniProt O95273),0.088,,,-0.045,-0.036,-0.094,0.032,0.013,-0.048,0.133
CARD9 (UniProt Q9H257),,,,-0.103,,,,,,
CEP128 (UniProt Q6ZU80),-0.009,-0.09,,,,-0.11,0.049,0.039,,
CNRIP1 (UniProt Q96F85),,0.306,-0.043,-0.136,,,,,,-0.269
CREB3L2 (UniProt Q70SY1),,,0.035,-0.125,,0.069,-0.031,,,0.067
